Measurements published in PubChem BioAssay (Tox21).
Inconclusive results are not listed. Entries that show only a call come without a potency. Unmarked numbers belong to inactive results. Activity calls are given as the source filed them. Calls follow the shape of the dose curve; as a rule, active = well fitted cell-killing curve with a large enough effect in the repeat runs; inconclusive = weak or mixed curves, or effect the other way; inactive = flat fitted curve, though single readings scatter.

Assay: qHTS assay to identify small molecule agonists of the estrogen receptor beta (ER-beta) signaling pathway - cell viability counter screen (AID 1259380); also: nearly all actives have a fitted effect of over 30% in size
Conditions: ER-beta-bla HEK293T viability, CellTiter-Glo luminescence, 16 h; series mostly up to 92.4 µM
Description: National Center for Advancing Translational Sciences [NCATS]
NIH Chemical Genomics Center [NCGC]
U.S. Environmental Protection Agency [EPA]
National Institutes of Environmental Health Sciences [NIEHS]
National Toxicology Program [NTP]
U.S. Food and Drug Administration [FDA]
Estrogen receptor (ER), a nuclear hormone receptor, plays an important role in development, metabolic homeostasis and reproduction. Two subtypes of ER, ER-alpha and ER-beta, have similar expression patterns with some uniqueness in both types. Endocrine disrupting chemicals (EDCs) and their interactions with steroid hormone receptors like ER causes disruption of normal endocrine function. To identify the compounds that activate ER signaling, an ER beta-UAS-bla GripTite cell line (Life Technologies, Madison, WI, USA) containing a beta-lactamase reporter gene under the control of an UAS response element was used to screen Tox21 10K compound library. The cytotoxicity of the Tox21 compound library against the ER-beta-bla cell line was tested in parallel by measuring the cell viability using CellTiter-Glo assay in the same wells.
Tox21 Assay Protocol Summary:
ER-beta-UAS-bla HEK293T cells were dispensed at 2,000 cells/5 uL of assay medium containing 2% charcoal stripped FBS per well into black wall/clear-bottom 1536-well plates using a Multidrop Combi (ThermoFisher Scientific, Waltham, MA) dispenser. After the assay plates were incubated at a 37C and 5% CO2 for 6 hr, 23 nL of compounds dissolved in DMSO, positive controls or DMSO only was transferred to the assay plate by a Pintool station (Kalypsys, San Diego, CA). The plates were incubated at 37C and 5% CO2 for 16 hr. Then 1 uL of LiveBLAzerTM B/G FRET substrate was added using a BioRAPTR FRD (Flying Reagent Dispenser, Aurora Discovery, San Diego, CA) and then the plates were incubated at room temperature for 2 hours, and fluorescence intensity was measured by an Envision plate reader (PerkinElmer, Shelton, CT). For cell viability readout that measures cytotoxicity, 4 uL/well of CellTiter-Glo reagent was added into the assay plates using a FRD. After 30 min incubation at room temperature, the luminescence intensity in the plates was measured using a ViewLux (PerkinElmer) plate reader.
Potency is read from the fitted curve at half-maximal effect.

Structure (SMILES)	Potency	activity change, negative = cytotoxicity
O=C1c2ccccc2C(=O)c2c(O)ccc(O)c21	inactive	
CCCCCCC(O)CCOC(C)=O (stereo not given)	inactive	
Cc1oc(=O)oc1COC(=O)[C@@H]1N2C(=O)[C@@H](NC(=O)[C@H](N)c3ccccc3)[C@H]2SC1(C)C	inactive	
OCC(CO)n1cnc(-c2ccc(F)cc2)c1-c1ccnc(Oc2ccccc2)n1	inactive	
CSSc1ccoc1C	inactive	
O=C(O)CO	inactive	
c1ccc(CNc2ncnc3c2ncn3C2CCCCO2)cc1 (stereo not given)	inactive	
O=C(Oc1ccccc1)c1ccc2ccccc2c1O	inactive	
Cc1ccc(N(CC2=NCCN2)c2cccc(O)c2)cc1	inactive	
CC[C@H]1OC(=O)[C@H](C)[C@@H](O[C@H]2C[C@@](C)(OC)[C@@H](O)[C@H](C)O2)[C@H](C)[C@@H](O[C@@H]2O[C@H](C)C[C@H](N(C)C)[C@H]2O)[C@](C)(O)C[C@@H](C)C(=O)[C@H](C)[C@@H](O)[C@]1(C)O	inactive	
CSCC[C@H](NC(=O)[C@H](Cc1c[nH]c2ccccc12)NC(=O)CCNC(=O)OC(C)(C)C)C(=O)N[C@@H](CC(=O)O)C(=O)N[C@@H](Cc1ccccc1)C(N)=O	inactive	
O=C(C(=O)c1ccco1)c1ccco1	inactive	
CCCCC[C@H](O)/C=C/[C@H]1[C@H](O)CC(=O)[C@@H]1C/C=C\CCCC(=O)O	inactive	
Cc1ccc(N(CCO)CCO)cc1	inactive	
C/C(C=O)=C\c1ccccc1	inactive	
C=CCOC(=O)COCCC(C)C	inactive	
O=S(=O)(O)CO	inactive	
Nc1ccc(NC(=O)c2ccc(N)cc2)cc1	54.5 µM (active)	
c1ccc2sc(SSc3nc4ccccc4s3)nc2c1		-1.6% [at 19 µM]
CC(=O)OCC1=C(C(=O)O)N2C(=O)[C@@H](NC(=O)CSc3ccncc3)[C@H]2SC1	inactive	

Structure (SMILES)	Potency	activity change, negative = cytotoxicity
CC(CN(CCN(CC(C)OCCO)CC(C)OCCO)CC(C)OCCO)OCCO (stereo not given)	inactive	
CC1=C2[C@@H]([C@H](C)CC[C@H]2/C=C(\C)C(=O)O)[C@H](O)C1	inactive	
O=C1CC[C@@H](C(=O)O)N1	inactive	
CC(=O)c1ccc[nH]1	inactive	
[Cl][Nd]([Cl])[Cl]	inactive	
CCC(Cl)CC(Cl)C(Cl)C(Cl)C(Cl)C(C)Cl (stereo not given)		-10.7% [at 19 µM]
CCCOC(=O)c1c(Cl)c(Cl)c(Cl)c(Cl)c1C(=O)OCCC	inactive	
O=C(O)c1cccc(C[C@@H]2COc3ccc(OCc4nc5cc(F)ccc5s4)cc3[C@@H]2O)c1	inactive	
CC(C)CC(O)CC(C)C	inactive	
COC1CCC=CO1 (stereo not given)	inactive	
CO[C@@H]1[C@@H](OC)[C@H](C)[C@@](O)(CC(=O)O)O[C@H]1[C@H](C)[C@H]1O[C@@]2(CC[C@@](C)([C@H]3CC[C@@](C)([C@@H]4O[C@@H]([C@H]5O[C@](C)(O)[C@H](C)C[C@@H]5C)C[C@@H]4OC4C[C@H](OC)[C@@H](OC)[C@H](C)O4)O3)O2)C[C@H](O)[C@H]1C (stereo not given in full)	1.88 µM (active)	
COc1ccc(-c2cc(C(F)F)nn2-c2ccc(S(N)(=O)=O)cc2)cc1F	inactive	
CCCCCCCCCCCCCCN(C)C		-12.9% [at 19 µM]
CCCCC(CC)COS(=O)(=O)O (stereo not given)	inactive	
CCOC(=O)N1CCC(Nc2ccc(Cl)cc2N)CC1	inactive	
CCOc1ncc(F)c(=O)[nH]1	inactive	
CC(C)(O)CCc1ccccc1	inactive	
C[C@@H]1C[C@H]2[C@@H]3CCC4=CC(=O)C=C[C@]4(C)[C@@]3(F)[C@@H](O)C[C@]2(C)[C@@]1(O)C(=O)COP(=O)(O)O	inactive	
CCN(CC)CCNC(=O)c1cc(Cl)c(N)cc1OC	inactive	
CCc1ccc(C)cc1	inactive	
